According to PubChem BioAssay (Tox21):
Results filed as inconclusive are left out. The source made the active and inactive calls. Unless noted, calls follow the shape of the full dose curve.

Tests used:
[1] = qHTS assay to identify small molecule agonists of the vitamin D receptor (VDR) signaling pathway - cell viability counter screen (AID 743224; active = well fitted curve in the direction sought with a large enough effect in the repeat runs; an effect the other way counts as inactive or inconclusive; also: series mostly up to about 63 µM; nearly all actives have a fitted effect of over 50% in size)
Procedure, shortened: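 Counter screen for cytotoxicity: VDR-bla cells at 2,000 cells/well, 16 h compound exposure, then CellTiter-Glo luminescence after the beta-lactamase measurement.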

[2] = qHTS assay to identify small molecule agonists of the NFkB signaling pathway (AID 1159509; active = well fitted curve in the direction sought with a large enough effect in the signal ratio in the repeat runs, not every such curve was filed as active; the % refers to the signal ratio; also: series mostly up to about 61 µM)
Procedure, shortened: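 Readout: FRET fluorescence, 405 nm excitation, 460/530 nm emission; beta-lactamase expression disrupts FRET. Cells: ME-180 stably carrying NF-kB-driven bla reporter. Compound exposure 5 hr, 37 C, 5% CO2.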

[3] = qHTS assay to identify small molecule agonists of the NFkB signaling pathway - cell viability counter screen (AID 1159515); also: series mostly up to about 61 µM; nearly all actives have a fitted effect of over 55% in size
Procedure, shortened: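 Counter screen run alongside the NFkB-bla agonist assay: ME-180 reporter cells exposed to compounds for 5 hr, then lysed with CellTiter-Glo in the same wells. Luminescence, read after 30 min, reflects viable cells.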

[4] = qHTS assay to identify small molecule agonists of the endoplasmic reticulum stress response signaling pathway (AID 1159516; active = well fitted activation curve with a large enough effect in the signal ratio in the repeat runs, not every such curve was filed as active; the % refers to the signal ratio)
Procedure, shortened: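 For this screen, HeLa cells stably carrying beta-lactamase under the ER stress response element received test compounds, positive controls or DMSO for 5 hr at 37 C; B/G FRET substrate was then added and dual-wavelength emission recorded.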

[5] = qHTS assay to identify small molecule agonists of the endoplasmic reticulum stress response signaling pathway - cell viability counter screen (AID 1159517); also: series mostly up to about 61 µM; nearly all actives have a fitted effect of over 50% in size
Procedure, shortened: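 After overnight attachment, ESRE-bla HeLa cells were treated with Tox21 library compounds for 5 hr. CellTiter-Glo luminescence, read 30 min post-addition at room temperature, reported viability.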

[6] = qHTS assay to identify small molecule antagonists of the retinoid-related orphan receptor gamma (ROR-gamma) signaling pathway - cell viability counter screen (AID 1159520; active = well fitted curve in the direction sought with a large enough effect in the repeat runs; an effect the other way counts as inactive or inconclusive; also: nearly all actives have a fitted effect of over 50% in size)
Procedure, shortened: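 Cytotoxicity was read from cellular ATP (CellTiter-Glo luminescence) after 16 hr at 37 C with 1 uM doxycycline induction. The inducer was added 2 hr after compound transfer to Tet-on ROR gamma CHO cells.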

[7] = target: Nuclear receptor ROR-gamma (Homo sapiens) (UniProt P51449); assay: qHTS assay to identify small molecule antagonists of the retinoid-related orphan receptor gamma (ROR-gamma) signaling pathway (AID 1159521; active = well fitted curve in the direction sought with a large enough effect in the repeat runs; an effect the other way counts as inactive or inconclusive;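 also: CHO cells with doxycycline inducible ROR-gamma driving an RORE luciferase reporter; top concentration of the series differs between compounds; nearly all actives have a fitted effect of over 50% in size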)
Procedure, shortened: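 CHO Tet-on RORγ, RORE-luc reporter. Cpd 2 h pre-incubation, then dox hyclate 1 uM final, 16 h, 37 C/5% CO2. ONE-Glo luminescence; decrease = antagonist.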

[8] = qHTS assay to identify small molecule agonists of the AP-1 signaling pathway - cell viability counter screen (AID 1159525); also: nearly all actives have a fitted effect of over 55% in size
Procedure, shortened: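 Intracellular ATP by Cell Titer Glo luminescence (30 min, RT) in the same ME-180 AP-1-bla wells after the 5 h compound exposure at 37 °C. Normalised to tetra n-octyl ammonium bromide and DMSO controls.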

[9] = qHTS assay to identify small molecule agonists of the AP-1 signaling pathway (AID 1159526)
[10] = qHTS assay to identify small molecule antagonists of the vitamin D receptor (VDR) signaling pathway - cell viability counter screen (AID 743225; active = well fitted curve in the direction sought with a large enough effect in the repeat runs; an effect the other way counts as inactive or inconclusive; also: nearly all actives have a fitted effect of over 50% in size)
Procedure, shortened: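 Read-out: CellTiter-Glo luminescence measured 30 min after reagent addition at room temperature. Cells were VDR-bla HEK 293T exposed 16 h at 37C, 5% CO2, to compound with 3 nM final calcitriol agonist.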

Measured: Potency

CC(C)(O)C(=O)O
inactive: [1] | [2] | [3] | [4] | [5] | [6] | [7] | [8] | [9]

O=C(O)c1ccccc1-n1cc(C(=O)O)c(=O)c2cc(Nc3c(F)cc(F)cc3Cl)c(Cl)cc21
inactive: [1] | [2] | [3] | [4] | [5] | [6] | [7] | [8] | [9]

O=C1c2ccccc2C(=O)C1c1ccc2ccccc2n1
inactive: [1] | [10] | [2] | [3] | [4] | [5] | [6] | [7] | [8] | [9]

CC(=O)Nc1cccc(N)c1
inactive: [1] | [2] | [3] | [4] | [5] | [6] | [7] | [8] | [9]

CC(C)CCCCCCCOC(=O)c1ccc(C(=O)OCCCCCCCC(C)C)c(C(=O)OCCCCCCCC(C)C)c1
inactive: [1] | [10] | [2] | [3] | [4] | [5] | [6] | [7] | [8] | [9]

C/C=C1\[C@H]2C=C(C)C[C@]1(N)c1ccc(=O)[nH]c1C2
inactive: [1] | [10] | [2] | [3] | [4] | [5] | [6] | [7] | [8] | [9]

CCCCCCCCOCCCN
inactive: [2] | [3] | [4] | [5] | [6] | [7] | [8]

COc1ccc(C(=O)Nc2ccccc2)cc1[N+](=O)[O-]
inactive: [1] | [10] | [2] | [3] | [4] | [5] | [6] | [7] | [8] | [9]

O=C(O)c1ccc2cc(O)ccc2c1
inactive: [1] | [10] | [2] | [3] | [4] | [5] | [6] | [7] | [8] | [9]

CC(C)(C)N
inactive: [1] | [10] | [2] | [3] | [4] | [5] | [6] | [7] | [8] | [9]

C[C@H]1C[C@H]2[C@@H]3CCC4=CC(=O)C=C[C@]4(C)[C@@]3(F)[C@@H](O)C[C@]2(C)[C@@]1(O)C(=O)COP(=O)(O)O
inactive: [1] | [10] | [2] | [3] | [4] | [5] | [6] | [7] | [8] | [9]

CC(CN=Cc1ccccc1O)N=Cc1ccccc1O (centres undefined)
inactive: [1] | [2] | [3] | [4] | [5] | [6] | [7] | [8] | [9]

Cc1nc(C)c(C)nc1C
inactive: [1] | [10] | [2] | [3] | [4] | [5] | [6] | [7] | [8] | [9]

CC(C)(Cc1c[nH]c2ccccc12)NCC(O)COc1ccccc1C#N (centres undefined)
inactive: [2] | [3] | [4] | [5] | [6] | [7] | [8] | [9]

CCCCCCCCNC
inactive: [1] | [2] | [3] | [4] | [5] | [6] | [7] | [8] | [9]

CC(C)=CCC/C(C)=C/C=N/O
inactive: [1] | [2] | [3] | [4] | [5] | [6] | [7] | [8] | [9]

CC(=O)c1cccnc1
inactive: [1] | [10] | [2] | [3] | [4] | [5] | [6] | [7] | [8] | [9]

Nc1cccc2c(=O)[nH][nH]c(=O)c12
inactive: [1] | [2] | [3] | [4] | [5] | [6] | [7] | [8] | [9]

CCCC1CCCC(=O)O1 (centres undefined)
inactive: [1] | [2] | [3] | [4] | [5] | [6] | [7] | [8] | [9]

Cc1c(Cl)cccc1Nc1ccccc1C(=O)O
inactive: [1] | [10] | [2] | [3] | [4] | [5] | [6] | [7] | [8] | [9]

CCN(CCCCOC(=O)c1ccc(OC)c(OC)c1)C(C)Cc1ccc(OC)cc1 (centres undefined)
inactive: [1] | [2] | [3] | [4] | [5] | [6] | [7] | [8] | [9]

FC1(F)C(F)(F)C(F)(F)C2(F)C(F)(C1(F)F)C(F)(F)C(F)(F)C1(F)C(F)(F)C(F)(F)C(F)(F)C(F)(F)C12F (centres undefined)
inactive: [1] | [10] | [2] | [3] | [4] | [5] | [6] | [7] | [8] | [9]

CCn1nc(Cc2ccccc2)cc1C1CCN(C[C@H]2C[C@H](N(C)[C@@H](C(=O)O)C(C)C)C[C@@H]2c2cccc(F)c2)CC1
inactive: [1] | [2] | [3] | [4] | [5] | [6] | [7] | [8] | [9]

Clc1cc(Cl)c2c(c1)N=C1CCCCCN1C2
inactive: [1] | [10] | [2] | [3] | [4] | [5] | [6] | [7] | [8] | [9]

C[C@@H](O)[C@H]1C(=O)N2C(C(=O)O)=C(S[C@@H]3CN[C@H](CNS(N)(=O)=O)C3)[C@H](C)[C@H]12
inactive: [2] | [3] | [4] | [5] | [6] | [7] | [8] | [9]

CC(C)C/C=C(\C=O)c1ccccc1
inactive: [1] | [2] | [3] | [4] | [5] | [6] | [7] | [8] | [9]

Cc1nc2sccn2c(=O)c1CCN1CCC(=C(c2ccc(F)cc2)c2ccc(F)cc2)CC1
inactive: [1] | [2] | [3] | [4] | [5] | [6] | [7] | [8] | [9]

O=C1C=CCCC1
inactive: [1] | [10] | [2] | [3] | [4] | [5] | [6] | [7] | [8] | [9]

N#Cc1ccc(CC(=O)c2cccc(C(F)(F)F)c2)cc1
inactive: [1] | [2] | [3] | [4] | [5] | [6] | [7] | [8] | [9]

CC(C(=O)O)c1ccc2c(c1)Cc1cccnc1O2 (centres undefined)
inactive: [1] | [10] | [2] | [3] | [4] | [5] | [6] | [7] | [8] | [9]

CC(=O)Nc1ccn(C2COC(COC(=O)c3ccccc3)O2)c(=O)n1 (centres undefined)
inactive: [1] | [10] | [2] | [3] | [4] | [5] | [6] | [7] | [8] | [9]

CCCCCCCCCC(C)C=O (centres undefined)
inactive: [1] | [2] | [3] | [4] | [5] | [6] | [7] | [8] | [9]

CCCCCC1CCC(=O)O1 (centres undefined)
inactive: [1] | [2] | [3] | [4] | [5] | [6] | [7] | [8] | [9]

C=C[Si](OCC)(OCC)OCC
inactive: [1] | [2] | [3] | [4] | [5] | [6] | [7] | [8] | [9]

CCCN(C1CCN(C(=O)C2CCNCC2)CC1)[C@@H]1CCc2ccc(OC)cc2C1
inactive: [1] | [2] | [3] | [4] | [5] | [6] | [7] | [8] | [9]

O=C(O)COCC(=O)O
inactive: [1] | [2] | [3] | [4] | [5] | [6] | [7] | [8] | [9]

Sc1nc(S)nc(S)n1
inactive: [1] | [10] | [2] | [3] | [4] | [5] | [6] | [7] | [8] | [9]

C/C(=C\C(C)CC(C)CC(C)C)C1CC(=O)OC1=O (centres undefined)
inactive: [1] | [10] | [2] | [3] | [4] | [5] | [6] | [7] | [8] | [9]

CCC[Si](OC)(OC)OC
inactive: [1] | [2] | [3] | [4] | [5] | [6] | [7] | [8] | [9]

O=C1CCCN1CCO
inactive: [1] | [10] | [2] | [3] | [4] | [5] | [6] | [7] | [8] | [9]

O=C(O)c1cccc(C(=O)O)c1C(=O)O
inactive: [1] | [10] | [2] | [3] | [4] | [5] | [6] | [7] | [8] | [9]

O=C(C1CCCCC1)N1CC(=O)N2CCCc3ccccc3C2C1 (centres undefined)
inactive: [1] | [10] | [2] | [3] | [4] | [5] | [6] | [7] | [8] | [9]

CCCC(=O)OCc1ccccc1
inactive: [1] | [10] | [2] | [3] | [4] | [5] | [6] | [7] | [8] | [9]

CC(C)(C)c1cc(C=O)cc(C(C)(C)C)c1O
inactive: [1] | [10] | [2] | [3] | [4] | [5] | [6] | [7] | [8] | [9]

Nc1nc(Cl)nc2c1ncn2[C@H]1C[C@H](O)[C@@H](CO)O1
inactive: [1] | [10] | [2] | [3] | [4] | [5] | [6] | [7] | [8] | [9]

CCCc1ccc(OC)cc1
inactive: [1] | [10] | [2] | [3] | [4] | [5] | [6] | [7] | [8] | [9]

CC1(C)CC(=O)CC(C)(C)N1
inactive: [1] | [10] | [2] | [3] | [4] | [5] | [6] | [7] | [8] | [9]

CC(C)(C)NCC(O)COc1ccc(NC(=O)NC2CCCCC2)cc1 (centres undefined)
inactive: [1] | [10] | [2] | [3] | [4] | [5] | [6] | [7] | [8] | [9]

O=[N+]([O-])c1cccc(I)c1
inactive: [1] | [10] | [2] | [3] | [4] | [5] | [6] | [7] | [8] | [9]

CCc1ccc2c(c1)C(=O)c1ccccc1C2=O
inactive: [1] | [10] | [2] | [3] | [4] | [5] | [6] | [7] | [8] | [9]

O=C1c2ccccc2C(=O)C1c1ccc2cc(S(=O)(=O)O)cc(S(=O)(=O)O)c2n1
inactive: [1] | [10] | [2] | [3] | [4] | [5] | [6] | [7] | [8] | [9]
